Compound activity as filed in PubChem.
Compounds with a hit are over-represented: about 0.96% of the library has one in this group of screens.
TRPV1 agonist: HTS Assay for Compounds that Act as Agonists of the Vanilloid Receptor 1 | TRPV1-expressing cells, Fluo-8 calcium influx, agonist mode | hit rate 0.19% among 320,000 | AID 540275, 2011 | activation, % at 8.33 µM; in the data active = activation above about 80%; inconclusive = between about 30% and that limit; also: 0% is about no effect
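Fluo-8 calcium influx in TRPV1-expressing cells, kinetic read (ex 480/em 520 nm). Compound added and read 3 min for agonist activity, followed by capsaicin at EC20 final and 2 min further read for enhancement.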
TRHR PAM: qHTS for Small Molecule Agonists and Allosteric Enhancers of Human TRH Receptor: Primary Screen for Enhancers | AID 493056, 2011 | TRHR cells, fluo-8 calcium fluorescence, EC20 TRH enhancement | enhancement, % at 2 µM | hit rate 0.66% among 360,000; in the data active = enhancement above about 30%; also: 0% is about no effect
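TRHR-expressing cells loaded with fluo-8 calcium dye were read kinetically (ex 480/em 530) during compound addition, then stimulated with an EC20 of TRH (10 nM final). Enhancement of the Gq-mediated intracellular calcium response was scored.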
TRHR agonist: qHTS for Small Molecule Agonists and Allosteric Enhancers of Human TRH Receptor: Primary Screen for Agonists; Thyrotropin-releasing hormone receptor (Homo sapiens), P34981; TRHR cells, calcium flux fluo-8, FDSS agonist mode; AID 493084, 2011; activation, % at 2 µM; hit rate 0.18% among 360,000; in the data active = activation above about 30%; also: 0% is about no effect
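Agonist-mode FDSS calcium read (Ex 480/Em 530, 1 s cycles) in 1536-well TRHR cells with fluo-8 dye, after 10-cycle baseline and 23 nL compound addition; TRH at EC20 (10 nM final) added afterwards for the enhancer phase.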
TRPML1 inh: qHTS for Inhibitors of the Human Mucolipin Transient Receptor Potential 1 (TRPML1). Mucolipin-1 (Homo sapiens), Q9GZU1. TRPML1-inducible cells, Ca2+ dye fluorescence, FDSS; stronger effect = lower value; inhibition of EC80 agonist-evoked calcium signal. activity change, negative = inhibition, % (no concentration beside the values). hit rate 0.02% among 390,000; in the data active = activity change below about -50%; inconclusive = between about -30% and that limit;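 also: stimulus is agonist 54-4 at its EC80 concentration; % is scaled to controls: 0 for no effect and ±100 for the full control effect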
Target sequence (Q9GZU1 whole entry, looked up): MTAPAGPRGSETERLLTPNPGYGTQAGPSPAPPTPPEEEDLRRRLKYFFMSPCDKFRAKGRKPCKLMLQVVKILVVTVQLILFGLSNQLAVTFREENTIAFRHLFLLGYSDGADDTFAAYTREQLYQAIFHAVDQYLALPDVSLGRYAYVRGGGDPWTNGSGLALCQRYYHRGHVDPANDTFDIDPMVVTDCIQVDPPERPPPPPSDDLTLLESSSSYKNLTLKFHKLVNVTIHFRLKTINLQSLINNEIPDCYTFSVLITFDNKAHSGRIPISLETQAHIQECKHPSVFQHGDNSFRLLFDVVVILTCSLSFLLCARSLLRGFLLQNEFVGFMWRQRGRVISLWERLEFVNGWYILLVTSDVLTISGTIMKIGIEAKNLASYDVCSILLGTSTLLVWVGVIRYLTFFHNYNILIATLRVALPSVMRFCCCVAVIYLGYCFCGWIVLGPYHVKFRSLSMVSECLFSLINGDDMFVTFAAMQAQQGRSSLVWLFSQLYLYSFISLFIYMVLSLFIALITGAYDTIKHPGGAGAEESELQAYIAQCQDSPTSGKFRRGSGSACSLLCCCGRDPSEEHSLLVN
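Calcium fluorescence in TRPML1-DL cells induced overnight with Tet: a 110 s read after compound pin addition, then a 110 s antagonist read after challenge with 54-4 at 4 uM final (EC80).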
TRPV1 PAM: HTS Assay for Compounds that Act as Potentiators of the Vanilloid Receptor 1. Transient receptor potential cation channel subfamily V member 1 (Homo sapiens), Q8NER1. TRPV1-expressing cells, Fluo-8 calcium influx, capsaicin EC20 potentiation. potentiation, % at 8.33 µM. hit rate 0.02% among 320,000; in the data active = potentiation above about 80%; inconclusive = between about 30% and that limit; also: 0% is about no effect
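Cells expressing TRPV1 were dye-loaded with Fluo-8 and read kinetically: 10 s baseline, 3 min after compound (agonist portion), then 2 min after EC20 capsaicin (allosteric enhancer portion). Calcium-bound dye fluorescence at 480/520 nm.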
TRPML1 ag: qHTS for Agonists of the Human Mucolipin Transient Receptor Potential 1 (TRPML1); Mucolipin-1 (Homo sapiens), Q9GZU1; TRPML1-expressing cells, Ca2+ dye fluorescence, FDSS; activation, % (concentration not given with the values); hit rate 0.12% among 410,000; AID 624414, 2012; in the data active = activation above about 50%; inconclusive = mostly about 30% to 49%; also: 0% is about no effect
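Agonist activity was taken from a 110 s kinetic Ca2+ dye read on the FDSS after pinning compounds onto TRPML1-DL cells. The cells were seeded at 1,500/well with Tet inducer, incubated about 16 h, then dye-loaded at room temperature.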
* marks the source's active call; other numbers are inactive results; u = inconclusive; x = no result given.

SMILES | TRPV1 agonist | TRHR PAM | TRHR agonist | TRPML1 inh | TRPV1 PAM | TRPML1 ag
CC(c1ccc(N(C)C)cc1)c1ccnc2ccccc12 (stereo not given) | x | x | x | x | x | 0
S=C(NCc1ccco1)N1CCN(c2nc(-c3ccccc3)cs2)CC1 | u | 30* | 0 | -27 | -9 | 1
O=C(Nc1ccc(Nc2ccccc2)cc1)c1ccc(Cl)cc1 | x | x | x | 9 | x | -1
COc1cccc(C(=O)NC2CC3CCCC(C2)N3CC(=O)Nc2ccccc2)c1 (stereo not given) | -3 | 1 | -1 | -24 | 15 | 2
Cc1c(CCOC(=O)C23CC4CC(CC(C4)C2)C3)sc[n+]1CC#N | 2 | 41* | 0 | 29 | -2 | 0
Cc1ccc(-n2nc(C)c3c(C)c(CCC(=O)NCc4ccccc4)c(C)nc32)cc1 | 82* | 0 | 0 | -15 | 8 | 0
CCN(N=O)c1ccc(/C=C/c2ccnc3ccccc23)cc1 | x | x | x | x | x | 2
Cc1ccc(Nc2nc(NCc3ccco3)nc3nccnc23)cc1C | x | x | x | x | x | -1
CC1(c2ccc(OC(F)F)cc2)NC(=O)N(CC(=O)Nc2ccc3[nH]c(=O)[nH]c3c2)C1=O (stereo not given) | -7 | -1 | 0 | 13 | 81* | 1
COC(=O)c1ccc(S(=O)(=O)N2CCCCC2)o1 | -2 | 36* | 0 | 10 | 11 | -1
CC(=O)c1c(C)[nH]c(C(=O)COC(=O)Cc2ccccc2F)c1C | x | x | x | -10 | x | 1
CNC(=O)c1c(NC(=O)c2ccc(S(=O)(=O)N(C)c3ccccc3)cc2)sc2c1CCN(C(C)C)C2 | 13 | 3 | 62* | 3 | -6 | 7
COc1ccc(-c2nc(N3CCN(S(=O)(=O)c4ccc(C)cc4)CC3)c3ccccc3n2)cc1 | x | 0 | -1 | 17 | x | 0
COc1ccc(N=c2nc(-c3ccccc3)n(-c3ccc(C)cc3)s2)cc1 | x | x | x | x | x | 0
Cc1ccc(S(=O)(=O)N2CCN(c3nc(-n4ccnn4)nc4ccccc34)CC2)cc1 | x | x | x | x | x | 0
CCn1cnc2c(Nc3ccc(CC(=O)N=C(N)N)cc3)nc(C#N)nc21 | x | 1 | -1 | x | x | x
COc1cc(C(=O)n2nc(C)cc2C)ccc1O | -2 | 38* | 0 | 3 | -9 | 0
CNc1nc(N2CCCN(C)CC2)nc2cc(OC)c(OC)cc12 | x | x | x | x | x | 0
CCOc1ccccc1NC(=O)Cn1c(=O)n(Cc2ccco2)c(=O)c2cccnc21 | x | 44* | 0 | -26 | x | -1
CCOCc1c(C(=O)Nc2ccc(OC)nc2)oc2ccccc12 | 90* | -2 | -1 | 37 | 9 | 1
COc1ccc(CN2CCN(S(=O)(=O)c3ccc(C)cc3)CC2)cc1OC | x | x | x | -12 | x | -1
Cc1c(Cl)c([N+](=O)[O-])nn1CCCC(=O)Nc1cccc(Cl)c1Cl | 9 | -3 | 0 | -1 | -10 | 0
CNCC(=O)c1c[nH]c2ccccc12 | x | x | x | x | x | -1
Cc1cccc(-n2ncc(C(=O)N3CCN(C4CCCCC4)CC3)c2C2CCN(C(=O)OC(C)(C)C)CC2)c1 | x | -8 | 5 | u | x | 91*
O=C(CSc1nccc(=O)[nH]1)Nc1ccc2c(c1)OCCO2 | -1 | 4 | 1 | 10 | -5 | 0
SMILES | TRPV1 agonist | TRHR PAM | TRHR agonist | TRPML1 inh | TRPV1 PAM | TRPML1 ag
COc1ccc(/C=C2/SC(=S)N(Cc3ccccc3)C2=O)cc1O | -4 | -7 | -1 | x | 13 | x
CN(CC(=O)O)c1ccc(/C=C2\C=Cc3ccccc32)cc1 | x | x | x | x | x | 0
O=C(CSCc1ccccc1F)NCc1ccc(F)cc1 | u | 7 | -1 | 0 | -17 | 0
CN1CCc2sc(NC(=O)Cc3ccccc3)c(C(=O)Nc3ccc(Cl)cc3)c2C1 | x | 3 | 1 | x | x | x
S=c1[nH]c(-c2ccccc2)cn1/N=C/c1cccc2ccccc12 | -1 | 34* | 1 | -9 | 0 | 2
O=C(Cc1ccc(OCCCCc2ccccc2)cc1)NO | x | x | x | x | x | 0
COc1cc(/C=N/NC(=O)CNc2n[nH]c(=O)[nH]c2=O)ccc1O | -1 | -2 | 0 | -19 | 13 | 1
Cc1ccc(/C=N\NC(=O)Cn2nnc3ccccc32)o1 | 1 | 33* | 0 | 0 | 5 | 3
CC(C)(C)n1ncc2c(=O)n(Cc3ccccc3C#N)cnc21 | x | x | x | -29 | x | 1
O=C(c1cnn(-c2cccc(F)c2)c1-n1cccc1)N1CCN(c2ccccc2F)CC1 | x | 0 | 0 | -13 | x | 71*
O=C(NCCSCc1ccccc1)c1ccc(F)cc1 | 81* | -9 | -3 | 6 | -21 | 0
Cn1c(=O)n(C)c2cc([N+](=O)[O-])c(N3CCN(C(=O)c4cccc(Cl)c4)CC3)cc21 | 8 | 38* | 0 | 32 | -2 | 0
CCn1c(SCC(N)=O)nc2c1c(=O)n(C)c(=O)n2C | 7 | 2 | 1 | -3 | -3 | 0
Cc1ccc(C(=O)Nc2ccc3cn[nH]c3c2)cc1S(=O)(=O)N1CCOCC1 | 92* | 4 | 1 | -10 | 11 | -1
O=C(c1cnn(-c2ccc(F)cc2)c1-n1cccc1)N1CCN(c2ccccc2)CC1 | x | -4 | -1 | -9 | x | 1
CCOc1ccc(NC(=O)/C(C#N)=C/c2ccc(N3CCCC3)c(C)c2)cc1 | 24 | 9 | 32* | -9 | -3 | 9
